High-throughput results (PubChem BioAssay)
A selection: hits, their analogues and other compounds. The true share with any hit is near 2.5%.
697 NFkB inh: lowers PMA/ionomycin-induced NF-kB signal in 697 B cells | actives 0.33% (n = 330,000) | inhibition, % at 4 µM | AID 435022 | 697 B-cell NF-kB luciferase reporter, 16 h; in the data active means inhibition above about 35%
ANO1 block: blocks the mouse calcium-activated chloride channel TMEM16A; actives 1.2% (n = 310,000); Q8BHY3; AID 588511; HEK293 TMEM16A/YFP iodide influx fluorescence, ionomycin; normalized B-score (activity score, 25-100; higher = stronger inhibition) at 10 µM;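 active means ratio plate-corrected score three or more library SD toward inhibition, starting fluorescence score within five deviations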;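 further: score derived from kinetic fluorescence span divided by baseline fluorescence per well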
KLF5 inh: suppresses KLF5 promoter-driven expression. DLD-1 KLF5 promoter-luciferase reporter, luminescence. inhibition, % at 5 µM. actives 0.23% (n = 290,000);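 active means inhibition above a per-plate limit of that plate's mean compound inhibition plus 3 SD, cut at about 60% in these data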;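 further: higher means less KLF5 promoter-driven luciferase light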
aSyn 5UTR inh: MLPCN primary screen, SNCA 5' untranslated region | AID 1813 | inhibition, % (tested at 7.5 µM) | alpha-synuclein 5'UTR reporter, inhibitor activity | actives 0.82% (n = 300,000); in the data active means inhibition above about 60%;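 further: H4 neuroglioblastoma cells stably carrying SNCA 5'UTR luciferase fusion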
Jurkat NFkB inh: lowers PMA/ionomycin-induced NF-kB signal in Jurkat cells. AID 435003. PMA/ionomycin-induced NF-kB luciferase reporter, luminescence. actives 0.53% (n = 330,000). inhibition, % at 4 µM; in the data active means inhibition above about 50%
ANO1 activ: activators or potentiators of mouse TMEM16A chloride channel | HEK293 TMEM16A/YFP-H148Q/I152L, iodide quench fluorescence; active compounds read low | actives 0.3% (n = 340,000) | B-score at 10 µM | AID 623877;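 active means fluorescence-ratio B-score plate-corrected deviation score at least 3 library SD below zero, with starting fluorescence score within 5 deviations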;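 further: channel opened by trigger with iodide after compound preincubation; score built on the fluorescence ratio of max minus min over baseline; more negative score means more quench and so TMEM16A activation or potentiation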
TMEM16A reconf: TMEM16A (mouse) chloride channel inhibition, re-confirmation | HEK293 TMEM16A/YFP-H148Q, iodide quench fluorescence; ionomycin added to raise cell calcium | shares compounds with ANO1 block | AID 652189 | inhibition, % at 10 µM | actives 39% (n = 2,300);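 active means mean duplicate percent inhibition, scaled so buffer wells are 0 and the reference blocker 100, over three buffer SD above buffer mean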
TMEM16A Ca cntr: counter-screen for TMEM16A inhibitors: effect on calcium mobilization; AID 652231; actives 2% (n = 2,300); calcium response (% of ionomycin), % at 10 µM; TMEM16A/YFP HEK293, Fluo4 calcium mobilization; shares compounds with ANO1 block;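 active means duplicate-averaged calcium signal over 20% of the ionomycin maximum, relative to buffer baseline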;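 further: each well's signal is peak minus trough fluorescence divided by its pre-addition baseline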
YFP-HEK293 quench: parental YFP-HEK293 iodide quench counter-screen activity; shares compounds with ANO1 block; ionomycin; YFP ratio F(max-min)/F0 at 10 µM; 2,300 tested, under 10 active; AID 652233;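 active means yellow fluorescent protein signal ratio exceeding the buffer control mean by over 5 SD of those controls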;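 further: ratio is mean of duplicate wells from kinetic YFP trace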
ClC-1 inh: rat ClC-1 inhibition, TMEM16A specificity screen. 2,300 tested, under 10 active. CHO ClC-1-YFP, iodide influx fluorescence quench; iodide control reads 0, buffer control 100. ratio percent, % at 10 µM. shares compounds with ANO1 block;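 active means duplicate-mean ratio percent above the mean of iodide-only control wells, which defines zero, plus 5 of their SD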;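 further: higher percent means stronger block of ClC-1 iodide influx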
Target sequence (P35524 whole entry, looked up): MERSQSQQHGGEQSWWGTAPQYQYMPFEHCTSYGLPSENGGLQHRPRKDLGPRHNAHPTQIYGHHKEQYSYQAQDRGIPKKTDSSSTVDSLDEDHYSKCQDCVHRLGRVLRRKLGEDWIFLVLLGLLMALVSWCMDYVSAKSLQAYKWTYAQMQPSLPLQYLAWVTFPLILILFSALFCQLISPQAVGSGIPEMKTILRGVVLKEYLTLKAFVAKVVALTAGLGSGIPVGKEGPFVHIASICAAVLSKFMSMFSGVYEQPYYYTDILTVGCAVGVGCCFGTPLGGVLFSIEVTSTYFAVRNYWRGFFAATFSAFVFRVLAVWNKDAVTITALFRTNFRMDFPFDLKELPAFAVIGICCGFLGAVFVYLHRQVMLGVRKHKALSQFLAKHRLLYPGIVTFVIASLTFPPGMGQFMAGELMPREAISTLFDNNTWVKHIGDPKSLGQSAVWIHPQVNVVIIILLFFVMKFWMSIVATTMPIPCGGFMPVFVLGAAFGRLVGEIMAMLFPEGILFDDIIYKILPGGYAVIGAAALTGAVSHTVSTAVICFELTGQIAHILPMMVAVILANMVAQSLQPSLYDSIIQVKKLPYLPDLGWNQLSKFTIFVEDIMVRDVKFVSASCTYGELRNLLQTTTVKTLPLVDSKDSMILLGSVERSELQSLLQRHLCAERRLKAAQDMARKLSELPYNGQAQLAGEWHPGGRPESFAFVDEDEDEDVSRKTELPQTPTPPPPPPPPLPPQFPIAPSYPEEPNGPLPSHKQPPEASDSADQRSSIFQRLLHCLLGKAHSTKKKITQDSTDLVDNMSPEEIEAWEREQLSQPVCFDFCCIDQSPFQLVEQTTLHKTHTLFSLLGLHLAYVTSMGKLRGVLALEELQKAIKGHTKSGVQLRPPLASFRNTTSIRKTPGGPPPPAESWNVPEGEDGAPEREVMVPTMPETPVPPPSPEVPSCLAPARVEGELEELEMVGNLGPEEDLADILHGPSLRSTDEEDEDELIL
Hits are given with their value; i = inactive; nt = no result given.

SMILES	697 NFkB inh	ANO1 block	KLF5 inh	aSyn 5UTR inh	Jurkat NFkB inh	ANO1 activ	TMEM16A reconf	TMEM16A Ca cntr	YFP-HEK293 quench	ClC-1 inh
CCOC(=O)c1ccc2c(c1)N(CC(=O)N1CCCCC1)C(=O)C(C)(C)O2	i	100	i	i	i	i	i	i	i	i
O=C(c1ccc2c(c1)OCO2)C1CCCN(Cc2ccc(OC(F)F)cc2)C1 (configuration not stated)	i	25	i	i	i	i	21.0%	i	i	i
CC(=O)C1CCC2C3CCC4CC(=O)CCC4(C)C3C=CC12C (configuration not stated)	nt	nt	nt	nt	nt	i	nt	nt	nt	nt
Cc1nc(-c2ccc(Cl)cc2)sc1C1(C)CC(c2ccc(Cl)cc2)=NO1 (configuration not stated)	i	25	nt	i	i	i	i	i	i	i
COc1cccc(OC)c1C(=O)NCCc1ccccc1	i	i	nt	i	i	i	nt	nt	nt	nt
Nc1nc(=O)n(C2CCCO2)cc1Br (configuration not stated)	nt	nt	nt	nt	nt	i	nt	nt	nt	nt
CCOc1cc(CNCCCN2CCOCC2)cc(Cl)c1OCC(=O)NC(C)(C)C	i	i	i	i	i	i	nt	nt	nt	nt
NNc1ccc(Cl)c(C(=O)O)c1	i	i	i	i	i	i	nt	nt	nt	nt
COc1ccc2oc3cc(C)[n+]([O-])c(-c4ccc(Br)cc4)c3c2c1	i	25	i	i	i	i	22%	i	i	i
COc1ccccc1C(=O)Nc1ccc(N2CCN(C(C)=O)CC2)cc1	i	i	i	i	i	i	nt	nt	nt	nt
O=C(CSc1nc2ccccc2o1)Nc1ccccc1N1CCCCCC1	i	25	i	i	i	i	i	i	i	i
COc1ccccc1NC(=O)Cc1ccc(-c2ccccc2)cc1	i	25	i	i	i	i	i	i	i	i
Cc1c[n+](CC(=O)c2ccccc2)c(C)cn1	i	i	i	i	i	i	nt	nt	nt	nt
O=C(Nc1ccccc1N1CCOCC1)c1ccccc1NS(=O)(=O)c1ccc(F)c(F)c1	i	100	i	i	i	i	31%	i	i	i
COc1c(CC=C(C)C)c(O)cc2oc(=O)c3c4ccc(O)cc4oc3c12	i	i	nt	i	i	nt	nt	nt	nt	nt
COc1cc2c(cc1NC(=O)CCCN1C(=O)CCC1=O)oc1ccccc12	i	i	i	i	i	i	nt	nt	nt	nt
Cc1cccc(/C=C/C(=O)c2ccc([N+](=O)[O-])o2)c1	i	i	nt	i	i	i	nt	nt	nt	nt
CC1(C)NC(=O)N(CN2C(=O)NC(C)(C)C2=O)C1=O	i	i	i	i	i	i	i	i	i	i
CCOc1ccc2oc(C(=O)O)c(C)c2c1	i	i	i	i	i	i	nt	nt	nt	nt
Cc1c(CC(=O)NCCC(=O)O)c(=O)oc2cc3oc4c(c3cc12)CCCC4	i	i	i	i	i	i	nt	nt	nt	nt
CCOC(=O)Cc1csc(NC(=O)c2ccncc2)n1	i	100	i	i	i	i	19%	i	i	i
CC(=O)c1ccc(NC(=O)CN2C(=O)COc3ccc(S(=O)(=O)N4CCCC4)cc32)cc1	i	i	i	i	i	i	nt	nt	nt	nt
C=C(C)COc1ccc2c3c(c(=O)oc2c1OCC(=C)C)CCC3	i	100	i	i	i	i	17.0%	i	i	i
COc1ccc(/C=N/Nc2nnc(-c3ncc[nH]3)c3ccccc23)cc1	i	i	i	i	i	i	nt	nt	nt	nt
CCC1Nc2ncnc(N3CCN(c4ccccc4)CC3)c2N(Cc2ccc(Br)cc2)C1=O (configuration not stated)	i	i	nt	i	i	i	nt	nt	nt	nt
SMILES	697 NFkB inh	ANO1 block	KLF5 inh	aSyn 5UTR inh	Jurkat NFkB inh	ANO1 activ	TMEM16A reconf	TMEM16A Ca cntr	YFP-HEK293 quench	ClC-1 inh
COc1cccc2sc3ccc(C#Cc4ccc(N)cc4)cc3c(=O)c12	i	i	i	i	i	i	nt	nt	nt	nt
Oc1c(C(Nc2cccc(C(F)(F)F)c2)c2cccnc2)ccc2cccnc12 (configuration not stated)	i	i	i	i	i	i	nt	nt	nt	nt
Cc1ccc(NC(=O)CNc2cccc(S(=O)(=O)N3CCCCC3)c2)cc1F	i	25	nt	i	i	i	i	i	i	i
COC(=O)c1cn[nH]c1NC(=S)Nc1ccccc1C	i	i	i	i	i	i	nt	nt	nt	nt
COC(=O)c1ccccc1NC(=O)c1c(O)c2c([nH]c1=O)CCCC2	i	i	i	i	i	i	nt	nt	nt	nt
Cc1ccc(N(CC(=O)NCc2ccc(F)cc2)S(=O)(=O)c2c(C)n[nH]c2C)cc1	i	i	i	i	i	i	nt	nt	nt	nt
CCOC(=O)c1cnn(-c2ccccc2)c1NC(=O)c1ccccc1	i	i	i	i	i	i	nt	nt	nt	nt
Cc1cc(C)nc(SCC(=O)Nc2ccc(N3CCOCC3)c(Cl)c2)n1	i	100	i	nt	i	i	i	i	i	i
O=C(Nc1ccc2nc(-c3cccs3)[nH]c2c1)c1cccs1	i	i	i	i	i	i	nt	nt	nt	nt
O=C(CN(Cc1ccco1)C(=O)c1cc(=O)[nH]c2ccccc12)Nc1ccccc1Br	i	100	i	i	i	i	i	i	i	i
COc1cc(CNCCc2c[nH]c3ccccc23)ccc1OCc1ccccc1F	i	i	i	i	i	i	nt	nt	nt	nt
Cc1oc(-c2ccc(Cl)cc2)nc1CN1CCCC(C(=O)N2CCN(C(=O)c3ccco3)CC2)C1 (configuration not stated)	i	25	i	i	i	i	18%	i	i	i
CCn1c(=O)cc(SCC(=O)N2CCN(Cc3ccc4c(c3)OCO4)CC2)c2ccccc21	i	i	i	i	i	i	nt	nt	nt	nt
NC(=O)c1ccc(NC(=O)COC(=O)CC23CC4CC(CC(Br)(C4)C2)C3)cc1	i	nt	nt	nt	i	i	nt	nt	nt	nt
COC(=O)C[C@H](NC(=O)Cn1cnc2c(NCc3ccccc3)ncnc21)C(=O)OC	i	nt	nt	nt	nt	nt	nt	nt	nt	nt
Cc1nn(Cc2ccc(C(=O)Nc3nc4c(C)cccc4s3)o2)c(C)c1Br	i	100	i	i	i	i	i	i	i	i
CCCCn1c(SCc2ccc(C(=O)OC)o2)nc2cc(S(N)(=O)=O)ccc21	i	25	i	i	i	i	18%	i	i	i
